Compounds with a hit are over-represented: about 2.4% of the library has one in this group of screens.
D2 PAM-1: human D2 receptor positive allosteric modulation. hit rate 0.23% among 360,000. P14416. potentiation, % (test concentration not listed). DiscoveRx D2 beta-arrestin cells, luminescence, 90 min; 100% = 57 uM dopamine signal; in the data active = potentiation above about 50%
Target sequence (P14416 whole entry, looked up): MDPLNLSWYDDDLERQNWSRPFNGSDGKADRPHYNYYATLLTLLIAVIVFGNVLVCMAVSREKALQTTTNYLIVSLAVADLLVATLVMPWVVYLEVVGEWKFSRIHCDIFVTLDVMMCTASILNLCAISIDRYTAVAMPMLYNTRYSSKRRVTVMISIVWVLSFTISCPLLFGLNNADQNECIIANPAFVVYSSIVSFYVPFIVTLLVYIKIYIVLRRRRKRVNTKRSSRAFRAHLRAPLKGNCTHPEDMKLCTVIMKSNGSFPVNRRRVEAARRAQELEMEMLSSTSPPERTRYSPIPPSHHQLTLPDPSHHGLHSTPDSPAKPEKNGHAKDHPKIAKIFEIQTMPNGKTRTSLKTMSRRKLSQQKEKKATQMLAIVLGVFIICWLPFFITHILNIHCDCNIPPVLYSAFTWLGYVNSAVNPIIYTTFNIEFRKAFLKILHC
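PathHunter beta-arrestin assay in DiscoveRx D2 cells. Compounds were added with an EC20 of dopamine (50 nM final) for 90 min at 37 deg C. Luminescence was read 1 h after detection reagent, with 57 uM dopamine as the EC100 control.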
D2 ag-1: D2 dopamine receptor (human) agonism. HEK293 T-REx D2 cells, calcium flux agonist mode. activation, % at 2 µM. hit rate 0.53% among 340,000. AID 485358;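 active = activation over 3 SD above normal in the single-dose calcium agonist read, cut at about 30% in these data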; note: 0% is about no effect
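Tetracycline-induced HEK293 Trex cells with D2 receptor force-coupled to calcium signaling, plated overnight at 30 C and loaded with no-wash calcium dye. Calcium flux read kinetically for 180 s after compound addition; responses flag agonists.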
D2 antagonist: D2 dopamine receptor (human) antagonism; P14416; HEK293 TREx D2 cells, calcium flux, dopamine EC80; inhibition, % at 10 µM; hit rate 2% among 340,000; AID 485344; in the data active = inhibition above about 30%; inactive = below that, where a call was filed; note: 0% is about no effect
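Antagonism is scored as inhibition of an EC80 dopamine-evoked calcium signal in a force-coupled, tetracycline-inducible HEK293 T-REx D2 line, with compound present 180 s before agonist.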
D2 ag-2: human D2 receptor agonism in beta-arrestin assay; DiscoveRx PathHunter D2 beta-arrestin, luminescence, 90 min; 100% = 57 uM dopamine signal; activation, % (test concentration not listed); hit rate 0.084% among 360,000; in the data active = activation above about 40%
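Agonist mode: compounds alone added to overnight-plated D2 PathHunter cells for 90 min at 37 C, with 57 uM final dopamine (EC100) defining full response. Beta-arrestin recruitment detected by chemiluminescent reagent, read after 1 h at ambient temperature.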
D2 PAM-2: positively modulates the human D2 dopamine receptor allosterically; P14416; HEK293 T-REx D2, calcium flux, EC20 dopamine potentiation; potentiation, % at 10 µM; hit rate 0.34% among 340,000; AID 485347;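 active = potentiation over 3 SD above the plate norm, cut at about 30% in these data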; note: 0% is about no effect
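Potentiation of an EC20 dopamine calcium response measured kinetically over 180 s, after a preceding 180 s compound-only read flagging agonists. Cells: inducible Hek293 Trex D2 line, 4000/well, cultured overnight at 30 C before dye loading.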
* = called active by the depositor; ? = inconclusive; · = no result shown.

SMILES	D2 PAM-1	D2 ag-1	D2 antagonist	D2 ag-2	D2 PAM-2
Cc1cccc(NC(=O)c2c(C)nc3ccccn23)c1	-3	0	40*	-2	0
Cc1ccc(-n2ncc3c(NCCC4=CCCCC4)ncnc32)cc1C	·	0	·	·	18
O=C(/C=C/c1ccco1)NCC1OCCc2ccccc21 (centres undefined)	-6	1	31*	-3	-7
CC(=O)NC1CC2CCCC(C1)N2C(=O)Nc1c(C)cccc1C (centres undefined)	-6	·	·	1	·
NC(=O)C1CCN(C(=O)COc2ccc3c4c(c(=O)oc3c2)CCCC4)CC1	-26	2	31*	-6	8
Cc1onc(C(=O)N2CCN(c3ccccc3F)CC2)c1-c1ccccc1Cl	-34	-1	-7	0	34*
COC(=O)C/C=C/[C@@H](C)[C@@H](/C=N/OC[C@@H](C)[C@H](OCc1ccccc1)C(C)C)NS(=O)(=O)c1ccc(C)cc1	·	·	·	·	2
C=CCn1c(-c2cc(OC)cc(OC)c2)n[nH]c1=S	-4	0	-17	1	3
COCCN(C(=O)C1=COCCO1)c1c(N)n(Cc2ccccc2)c(=O)[nH]c1=O	-8	-1	6	0	1
Cc1cc(=O)n(Cc2ccccc2Cl)c2c1c(C)nn2-c1ccccc1	·	-1	·	·	8
O=C(NC(=S)N1CCN(C/C=C/c2ccccc2)CC1)c1c(F)cccc1F	-7	0	-12	-3	-3
O=C(NNC(=O)c1ccc(F)cc1F)c1ccc2c(c1)OCO2	4	3	37*	-2	-3
CCOC(=O)N1CCN(C(=O)C2CCN(S(=O)(=O)c3cc(C)ccc3OC)CC2)CC1	-1	-1	33*	-2	-2
C=CCOc1ccccc1CN1CCC(Oc2ccc(C(=O)N3CCCCC3)cc2)CC1	-46	0	47*	-4	-21
CCOc1ccc(OCC)c(NC(=O)CCC(=O)N2CCOc3ccccc32)c1	·	·	·	·	6
CC1CC(C)CN(S(=O)(=O)c2ccc(NC(=O)C3CSC4(C)CCC(=O)N34)cc2)C1 (centres undefined)	-1	0	-11	-3	30*
CCN(c1ccc(C)cc1C)S(=O)(=O)c1nnc(NC(=O)c2ccccc2OC)s1	·	2	·	·	-2
COc1ccc(OC)c(-n2c(-c3cccc(O)c3)n[nH]c2=S)c1	16	0	12	0	36*
CCc1ccc(N(C(=O)CCC(=O)Nc2cc(C)on2)C(C(=O)NC2CCCC2)c2ccco2)cc1 (centres undefined)	-16	-1	33*	-5	11
COc1ccccc1NC(=O)Nc1nc(CC(=O)Nc2cc(F)ccc2F)cs1	56*	0	14	-2	-5
CC(=O)c1cccc(OCC(O)CNCCc2ccc(Cl)cc2)c1 (centres undefined)	-32	1	-13	3	5
COc1ccc(/C=C(/NC(=O)c2cccc([N+](=O)[O-])c2)C(=O)O)cc1OC	-4	0	56*	4	-3
CN(Cc1ccccc1)Cc1c[nH]c2ccccc12	-45	-1	35*	-4	-23
CC1(NC(=O)c2ccccc2)CCN(CCc2cccs2)C1=O (centres undefined)	-8	·	·	-3	-5
CCCCN(C(=O)CCC(=O)Nc1cc(C)on1)C(C(=O)NC(C)(C)C)c1ccccc1Cl (centres undefined)	-4	1	3	0	·
SMILES	D2 PAM-1	D2 ag-1	D2 antagonist	D2 ag-2	D2 PAM-2
O=S(=O)(Nc1ccc(-c2ccc(N3CCCC3)nn2)cc1)c1ccc(OC(F)(F)F)cc1	·	1	·	·	-6
C=CCn1c(O)c(N=NC(=S)Nc2ccccc2F)c2ccccc21	-17	0	68*	-8	-25
Cc1cc(C)cc(NC(=O)CN2CCN(c3ccccn3)CC2)c1	-25	3	16	2	12
COc1ccccc1CNC(=O)Cn1ncc2c(C)n(Cc3ccccc3Cl)c(C)c2c1=O	·	0	·	·	9
COc1ccccc1C1CCN(Cc2ccc(C)cc2)CC1	-14	-1	95*	-3	-27
N/C(=N\OC(=O)c1cccs1)c1ccccc1	?	0	-8	11	-2
